Assay [1] addresses human Acetylcholinesterase (AChE), ACHE (gene 43) (UniProt P22303). Nature of the assay: NVS_ENZ_hAChE: NovaScreen (NVS) Enzymatic Assay for human Acetylcholinesterase (AChE) (AID 2283129). The gist of the method: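 Actives from a duplicate single-point screen (25 uM) were followed up in concentration series. Enzyme activity read by absorbance (colorimetric) 0.33 hour after dosing, cell-free, normalized to DMSO, with loss of signal scored.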

The subject of assay [2] is rat Monoamine Oxidase, MAO-A, Peripheral (MAOAP), gene 29253. Description: NVS_ENZ_rMAOAP: NovaScreen (NVS) Enzymatic Assay for rat Monoamine Oxidase, MAO-A, Peripheral (MAOAP) (AID 2283237). The gist of the method:
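Scintillation counting tracked MAO-A activity in a cell-free rat liver mitochondrial membrane prep, read 1.17 hours after compound addition. Single-point duplicate testing at 25 uM preceded concentration-response follow-up; activity was fitted relative to DMSO.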

In assay [3] the target is rat Monoamine Oxidase, MAO-B, Central (MAOBC), Maob (gene 25750) (UniProt P19643). Description: NVS_ENZ_rMAOBC: NovaScreen (NVS) Enzymatic Assay for rat Monoamine Oxidase, MAO-B, Central (MAOBC) (AID 2283238). The gist of the method: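 Cell-free radiometric assay, rat brain lysate. Read-out: scintillation counts, 1.17 h post-dosing. Screen 25 uM in duplicate; actives (e.g. ≥30% inhibition) then singleton concentration-response, max 50 uM. Activity loss fitted relative to DMSO.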
rat Monoamine Oxidase, MAO-B, Central (MAOBC), Maob (gene 25750), sequence (P19643 whole entry, looked up): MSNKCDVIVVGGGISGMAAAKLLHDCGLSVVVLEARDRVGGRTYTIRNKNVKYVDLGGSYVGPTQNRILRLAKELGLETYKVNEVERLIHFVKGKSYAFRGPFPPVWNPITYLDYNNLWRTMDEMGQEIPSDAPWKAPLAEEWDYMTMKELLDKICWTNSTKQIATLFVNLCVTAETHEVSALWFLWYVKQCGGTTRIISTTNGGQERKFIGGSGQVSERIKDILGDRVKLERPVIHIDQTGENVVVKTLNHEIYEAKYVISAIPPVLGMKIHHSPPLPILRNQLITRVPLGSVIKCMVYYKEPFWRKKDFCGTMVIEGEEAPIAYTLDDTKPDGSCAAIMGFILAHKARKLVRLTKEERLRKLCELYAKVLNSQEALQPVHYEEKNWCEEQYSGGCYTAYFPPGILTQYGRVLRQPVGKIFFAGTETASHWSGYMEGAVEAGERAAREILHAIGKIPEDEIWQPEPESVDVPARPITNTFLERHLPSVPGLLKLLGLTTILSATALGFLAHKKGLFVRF

In assay [4] the target is rat Monoamine Oxidase, MAO-B, Peripheral (MAOBP), Maob (gene 25750) (UniProt P19643). Nature of the assay: NVS_ENZ_rMAOBP: NovaScreen (NVS) Enzymatic Assay for rat Monoamine Oxidase, MAO-B, Peripheral (MAOBP) (AID 2283242).
rat Monoamine Oxidase, MAO-B, Peripheral (MAOBP), Maob (gene 25750), sequence (P19643 whole entry, looked up): as above
For assay [5], the system named is rat Monoamine Oxidase, MAO-A, Central (MAOAC), gene 29253. Nature of the assay: NVS_ENZ_rMAOAC: NovaScreen (NVS) Enzymatic Assay for rat Monoamine Oxidase, MAO-A, Central (MAOAC) (AID 2283243).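 Note: potency refers to inhibition seen as signal drop below DMSO baseline.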 The gist of the method:
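Enzyme from rat brain, cell-free radiodetection format. Counts taken at 1.5 h; activity fitted against DMSO baseline, loss of signal marking inhibition. Confirmatory concentration series followed the 25 uM duplicate screen.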

The target of assay [6] is human AMP-activated Protein Kinase, alpha 1 (AMPKa1), PRKAA1 (gene 5562) (UniProt Q13131). Description: NVS_ENZ_hAMPKa1: NovaScreen (NVS) Enzymatic Assay for human AMP-activated Protein Kinase, alpha 1 (AMPKa1) (AID 2283130). The gist of the method:
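Compounds were screened in duplicate at 25 uM, and those reaching ~30% inhibition were titrated up to 50 uM. The enzyme was recombinant human AMPKα1, and kinase turnover was read by fluorescence/mobility shift 1 h post-dosing as loss of signal versus DMSO.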

Assay [7] has as its target human Aurora Kinase A - serine/threonine-protein Kinase 6 (AurA), AURKA (gene 6790) (UniProt O14965). Description: NVS_ENZ_hAurA: NovaScreen (NVS) Enzymatic Assay for human Aurora Kinase A - serine/threonine-protein Kinase 6 (AurA) (AID 2283142). The gist of the method: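 Recombinant human AurA activity read by fluorescence after mobility-shift separation of product from substrate; 1 hour incubation. Chemicals first run in duplicate at 25 uM, then concentration series to 50 uM if over threshold; fitted relative to DMSO.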

For assay [8], the target named is human Fibroblast Growth Factor Receptor 1 (FGFR1), FGFR1 (gene 2260) (UniProt P11362). Description: NVS_ENZ_hFGFR1: NovaScreen (NVS) Enzymatic Assay for human Fibroblast Growth Factor Receptor 1 (FGFR1) (AID 2283159).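 For AC50: hits lower the signal so potencies describe inhibitors of the kinase.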 The gist of the method: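 Cell-free recombinant kinase with fluorescent substrate, product separated by electrophoretic mobility shift; read 1 hour after dosing, loss of signal relative to DMSO. Initial screen in duplicate at 25 uM, actives followed in concentration series.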
human Fibroblast Growth Factor Receptor 1 (FGFR1), FGFR1 (gene 2260), sequence (P11362 whole entry, looked up): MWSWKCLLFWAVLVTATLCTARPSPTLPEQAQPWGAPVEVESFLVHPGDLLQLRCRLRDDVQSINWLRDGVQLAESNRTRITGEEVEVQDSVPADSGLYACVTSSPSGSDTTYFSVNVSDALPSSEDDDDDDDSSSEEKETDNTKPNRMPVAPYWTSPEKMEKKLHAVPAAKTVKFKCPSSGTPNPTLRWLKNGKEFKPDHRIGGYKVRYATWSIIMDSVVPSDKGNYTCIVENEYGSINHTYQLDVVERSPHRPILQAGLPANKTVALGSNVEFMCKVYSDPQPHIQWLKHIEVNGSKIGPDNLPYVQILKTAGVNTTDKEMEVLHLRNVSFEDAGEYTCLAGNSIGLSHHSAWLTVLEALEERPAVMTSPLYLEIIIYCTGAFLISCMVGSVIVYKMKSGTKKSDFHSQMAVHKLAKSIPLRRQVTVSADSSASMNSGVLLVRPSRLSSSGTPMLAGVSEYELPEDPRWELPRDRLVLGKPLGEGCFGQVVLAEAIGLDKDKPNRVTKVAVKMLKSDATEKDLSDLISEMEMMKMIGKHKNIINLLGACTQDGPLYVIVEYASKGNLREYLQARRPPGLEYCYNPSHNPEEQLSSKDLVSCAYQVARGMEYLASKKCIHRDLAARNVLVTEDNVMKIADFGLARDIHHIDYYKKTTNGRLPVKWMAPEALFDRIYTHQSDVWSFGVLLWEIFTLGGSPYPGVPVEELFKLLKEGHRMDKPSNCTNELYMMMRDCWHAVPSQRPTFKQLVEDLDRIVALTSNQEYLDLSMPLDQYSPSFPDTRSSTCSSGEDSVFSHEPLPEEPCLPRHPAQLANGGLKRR

Assay [9] addresses human IkappaB Kinase alpha (IKKa), CHUK (gene 1147) (UniProt O15111). Nature of the assay: NVS_ENZ_hIKKa: NovaScreen (NVS) Enzymatic Assay for human IkappaB Kinase alpha (IKKa) (AID 2283167). The gist of the method:
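Compounds first run in duplicate at 25 uM, those meeting threshold (e.g. 30% inhibition) retested to maximum 50 uM. Enzyme activity of recombinant IKKa measured by fluorescence with electrophoretic mobility shift separation, 1 hour post-dosing, DMSO baseline.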

Assay [10] has as its target human p21 Activated Kinase 4 (PAK4), PAK4 (gene 10298) (UniProt O96013). Nature of the assay: NVS_ENZ_hPAK4: NovaScreen (NVS) Enzymatic Assay for human p21 Activated Kinase 4 (PAK4) (AID 2283189). The gist of the method: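 Extracted PAK4 enzyme activity read by fluorescence with mobility-shift separation 1 h after chemical addition. Duplicate single-concentration screen at 25 uM, DMSO as negative control.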

Assay [11] has as its target human Tyrosine Protein Kinase Receptor Tie-2 (Tie2), TEK (gene 7010) (UniProt Q02763). Nature of the assay: NVS_ENZ_hTie2: NovaScreen (NVS) Enzymatic Assay for human Tyrosine Protein Kinase Receptor Tie-2 (Tie2) (AID 2283225). The gist of the method:
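Substrate and product were separated by mobility shift and detected by fluorescence after a 1-hour reaction with recombinant Tie2. Chemicals passing a 25 uM single-point screen were titrated to a maximum of 50 uM. Results were normalized to DMSO baseline.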

Assay [12] can be described thus: ATG_M_32_XSP2: Attagene TRANS-FACTORIAL Multi-Species (XSP2) HepG2 Assay for M19 Transcription Factor (Internal Marker) (AID 2283826). The gist of the method: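 Total RNA is taken from compound-treated HepG2 cells after 24 h and reverse-transcribed; reporter cDNA is PCR-amplified, end-labelled with 6-FAM, digested with HpaI for 2h at 37 C and sized by capillary electrophoresis. Activity is fitted in the positive direction against DMSO.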

Assay [13] concerns the target human Raf-1 Proto-Oncogene, serine/threonine Kinase (RAF1), RAF1 (gene 5894) (UniProt P04049). Nature of the assay: NVS_ENZ_hRAF1: NovaScreen (NVS) Enzymatic Assay for human Raf-1 Proto-Oncogene, serine/threonine Kinase (RAF1) (AID 2283216). The gist of the method: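 Single-point screening at 25 uM (duplicate), followed by singleton concentration-response to 50 uM maximum for chemicals exceeding threshold. Enzyme activity from fluorescent substrate-product mobility-shift separation after 1 h, relative to DMSO.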

Assay [14] concerns the target human Caspase 2 (CASP2), CASP2 (gene 835) (UniProt P42575). Nature of the assay: NVS_ENZ_hCASP2: NovaScreen (NVS) Enzymatic Assay for human Caspase 2 (CASP2) (AID 2283135). The gist of the method: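 Single-point duplicate testing at 25 uM preceded concentration series topping at 50 uM. Activity of the recombinant E. coli-derived protease was followed by fluorescent substrate cleavage 1 h post-dosing, relative to DMSO.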

For assay [15], the target named is human Epidermal Growth Factor Receptor (EGFR), EGFR (gene 1956) (UniProt P00533). Description: NVS_ENZ_hEGFR: NovaScreen (NVS) Enzymatic Assay for human Epidermal Growth Factor Receptor (EGFR) (AID 2283151). The gist of the method:
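Cell-free kinase assay, fluorescence plus electrophoretic mobility shift separating substrate and product, read 1 hour after dosing; loss of signal vs DMSO. Duplicate screen at 25 uM, then concentration-response to 50 uM.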

Assay [16] deals with human Matrix Metalloproteinase-1 (MMP1), MMP1 (gene 4312) (UniProt P03956). Description: NVS_ENZ_hMMP1: NovaScreen (NVS) Enzymatic Assay for human Matrix Metalloproteinase-1 (MMP1) (AID 2283181). The gist of the method: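 Cell-free fluorescent substrate assay of human MMP1, read after 1 h. A single 25 uM duplicate screen was followed by concentration series to a maximum of 50 uM for actives meeting threshold; inhibition analysed against DMSO baseline.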

The target of assay [17] is human Protein Tyrosine Phosphatase Receptor Type C (PTPRC), PTPRC (gene 5788) (UniProt P08575). Description: NVS_ENZ_hPTPRC: NovaScreen (NVS) Enzymatic Assay for human Protein Tyrosine Phosphatase Receptor Type C (PTPRC) (AID 2283212). The gist of the method: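 Absorbance-based phosphatase activity of human PTPRC protein extracted from yeast was measured 1 h post-dosing. Compounds first tested at 25 uM in duplicate, then those passing threshold in singleton concentration series to 50 uM.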

Assay [18] deals with Voltage-dependent N-type calcium channel subunit alpha-1B (Rattus norvegicus) (UniProt Q02294). Nature of the assay: NVS_IC_rCaChN: NovaScreen (NVS) Ion Channel Assay for rat Calcium Channel, Type N (CaChN) (AID 2283317).
Assay [19] concerns the target Protein deacetylase HDAC6 (Homo sapiens) (UniProt Q9UBN7). Description: NVS_ENZ_hHDAC6: NovaScreen (NVS) Enzymatic Assay for human Histone Deacetylase 6 (HDAC6) (AID 2283164). The gist of the method:
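Concentration-response runs up to 50 uM followed a duplicate 25 uM single-point screen. Deacetylase activity of recombinant human HDAC6 read by fluorescence after 1 h, with mobility-shift separation of substrate and product; DMSO as baseline.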

For assay [20], the target named is Norway rat Vesicular Monoamine Transporter (VMAT2), neurotransmitter transporter, Slc18a2 (gene 25549) (UniProt Q01827). Nature of the assay: NVS_TR_rVMAT2: NovaScreen (NVS) Transporter Assay for Norway rat Vesicular Monoamine Transporter (VMAT2), neurotransmitter transporter (AID 2283376).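 Note: actives lower the bound radioligand signal below the DMSO level.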 The gist of the method: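 Filter-based scintillation counting of radioligand bound to rat forebrain-derived VMAT2 protein, cell-free, 1 h post-dose. Signal loss relative to DMSO control scored; single-concentration duplicate screen (25 uM) followed by concentration-response testing of actives.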
Norway rat Vesicular Monoamine Transporter (VMAT2), neurotransmitter transporter, Slc18a2 (gene 25549), sequence (Q01827 whole entry, looked up): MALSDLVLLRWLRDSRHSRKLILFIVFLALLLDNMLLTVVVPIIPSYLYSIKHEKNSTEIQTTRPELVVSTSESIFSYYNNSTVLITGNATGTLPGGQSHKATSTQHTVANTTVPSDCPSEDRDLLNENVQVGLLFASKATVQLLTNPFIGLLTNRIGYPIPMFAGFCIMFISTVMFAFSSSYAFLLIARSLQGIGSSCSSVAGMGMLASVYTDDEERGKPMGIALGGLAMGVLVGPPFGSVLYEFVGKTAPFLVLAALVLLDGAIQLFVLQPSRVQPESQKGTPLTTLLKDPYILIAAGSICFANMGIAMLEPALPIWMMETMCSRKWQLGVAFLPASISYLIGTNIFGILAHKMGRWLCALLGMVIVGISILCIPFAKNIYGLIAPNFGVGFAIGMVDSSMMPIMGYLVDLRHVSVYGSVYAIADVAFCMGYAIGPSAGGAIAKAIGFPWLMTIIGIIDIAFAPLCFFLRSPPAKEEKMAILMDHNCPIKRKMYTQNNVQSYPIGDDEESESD

Inconclusive results are not listed. Some compounds were tested as several samples or in several runs, with calls that do not always agree. Calls of active or inactive are those of the source. Rule for the calls: active = hit-call score of the fitted dose curve at least 0.9, where 1 is the maximum; inconclusive = response in the unintended direction; inactive = score below 0.9.

human AMP-activated Protein Kinase, alpha 1 (AMPKa1), PRKAA1 (gene 5562), sequence (Q13131 whole entry, looked up): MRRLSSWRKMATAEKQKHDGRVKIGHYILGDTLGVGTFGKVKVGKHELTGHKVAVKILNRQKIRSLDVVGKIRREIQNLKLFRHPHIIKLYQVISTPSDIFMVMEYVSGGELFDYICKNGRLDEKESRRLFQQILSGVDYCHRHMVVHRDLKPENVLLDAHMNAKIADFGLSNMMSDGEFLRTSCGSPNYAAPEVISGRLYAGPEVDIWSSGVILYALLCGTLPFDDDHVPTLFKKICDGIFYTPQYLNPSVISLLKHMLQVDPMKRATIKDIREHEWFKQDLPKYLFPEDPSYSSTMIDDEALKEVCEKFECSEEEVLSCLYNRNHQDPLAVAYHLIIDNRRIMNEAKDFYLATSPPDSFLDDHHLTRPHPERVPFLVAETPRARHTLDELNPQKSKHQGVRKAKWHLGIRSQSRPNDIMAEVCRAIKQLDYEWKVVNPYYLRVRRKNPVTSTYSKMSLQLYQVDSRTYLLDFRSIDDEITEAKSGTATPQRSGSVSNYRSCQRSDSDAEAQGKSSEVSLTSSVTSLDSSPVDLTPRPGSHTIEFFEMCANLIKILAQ
human Raf-1 Proto-Oncogene, serine/threonine Kinase (RAF1), RAF1 (gene 5894), sequence (P04049 whole entry, looked up): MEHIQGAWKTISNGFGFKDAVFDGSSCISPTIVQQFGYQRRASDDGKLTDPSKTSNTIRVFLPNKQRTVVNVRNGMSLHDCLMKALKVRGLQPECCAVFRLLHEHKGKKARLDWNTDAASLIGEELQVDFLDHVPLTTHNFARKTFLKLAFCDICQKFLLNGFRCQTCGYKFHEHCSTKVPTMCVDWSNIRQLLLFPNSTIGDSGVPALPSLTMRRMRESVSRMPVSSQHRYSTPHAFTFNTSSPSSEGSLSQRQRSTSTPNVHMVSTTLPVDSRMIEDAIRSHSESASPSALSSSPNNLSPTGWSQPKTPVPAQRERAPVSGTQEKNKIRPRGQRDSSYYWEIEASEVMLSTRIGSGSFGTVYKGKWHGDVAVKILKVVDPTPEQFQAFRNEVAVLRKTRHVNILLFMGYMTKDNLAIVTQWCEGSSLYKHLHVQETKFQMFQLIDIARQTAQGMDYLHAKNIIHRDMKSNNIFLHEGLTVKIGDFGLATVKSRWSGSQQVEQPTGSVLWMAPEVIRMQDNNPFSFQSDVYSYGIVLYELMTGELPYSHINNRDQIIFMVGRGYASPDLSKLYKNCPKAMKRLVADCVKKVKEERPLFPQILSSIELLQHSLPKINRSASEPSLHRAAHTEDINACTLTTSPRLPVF
human Acetylcholinesterase (AChE), ACHE (gene 43), sequence (P22303 whole entry, looked up): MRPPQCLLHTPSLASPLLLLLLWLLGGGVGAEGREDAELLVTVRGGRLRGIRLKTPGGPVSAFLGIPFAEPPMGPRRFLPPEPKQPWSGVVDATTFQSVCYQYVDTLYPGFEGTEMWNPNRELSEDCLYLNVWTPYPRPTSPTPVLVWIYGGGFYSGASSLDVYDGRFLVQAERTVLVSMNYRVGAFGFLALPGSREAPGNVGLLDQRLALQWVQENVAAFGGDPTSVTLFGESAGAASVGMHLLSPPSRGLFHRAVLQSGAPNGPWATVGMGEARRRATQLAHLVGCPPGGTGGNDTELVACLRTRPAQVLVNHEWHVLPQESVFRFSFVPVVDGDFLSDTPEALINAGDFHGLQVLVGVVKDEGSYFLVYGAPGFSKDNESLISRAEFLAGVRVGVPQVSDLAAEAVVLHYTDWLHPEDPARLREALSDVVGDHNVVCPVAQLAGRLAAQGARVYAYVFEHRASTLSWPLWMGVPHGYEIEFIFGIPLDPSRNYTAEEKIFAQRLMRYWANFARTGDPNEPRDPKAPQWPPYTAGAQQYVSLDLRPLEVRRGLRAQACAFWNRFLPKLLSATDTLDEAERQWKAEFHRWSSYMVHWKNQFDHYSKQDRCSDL
human Aurora Kinase A - serine/threonine-protein Kinase 6 (AurA), AURKA (gene 6790), sequence (O14965 whole entry, looked up): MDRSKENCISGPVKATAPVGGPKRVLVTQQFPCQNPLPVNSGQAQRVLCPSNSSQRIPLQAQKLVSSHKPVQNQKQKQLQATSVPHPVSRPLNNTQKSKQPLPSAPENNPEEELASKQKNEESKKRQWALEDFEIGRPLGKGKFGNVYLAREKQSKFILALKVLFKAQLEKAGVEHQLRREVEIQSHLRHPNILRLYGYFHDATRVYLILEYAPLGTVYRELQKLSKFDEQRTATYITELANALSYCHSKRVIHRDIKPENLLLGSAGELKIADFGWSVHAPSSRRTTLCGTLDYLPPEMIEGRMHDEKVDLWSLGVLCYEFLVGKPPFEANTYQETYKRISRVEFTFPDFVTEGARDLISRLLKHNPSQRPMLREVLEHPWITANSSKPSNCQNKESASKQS
human Caspase 2 (CASP2), CASP2 (gene 835), sequence (P42575 whole entry, looked up): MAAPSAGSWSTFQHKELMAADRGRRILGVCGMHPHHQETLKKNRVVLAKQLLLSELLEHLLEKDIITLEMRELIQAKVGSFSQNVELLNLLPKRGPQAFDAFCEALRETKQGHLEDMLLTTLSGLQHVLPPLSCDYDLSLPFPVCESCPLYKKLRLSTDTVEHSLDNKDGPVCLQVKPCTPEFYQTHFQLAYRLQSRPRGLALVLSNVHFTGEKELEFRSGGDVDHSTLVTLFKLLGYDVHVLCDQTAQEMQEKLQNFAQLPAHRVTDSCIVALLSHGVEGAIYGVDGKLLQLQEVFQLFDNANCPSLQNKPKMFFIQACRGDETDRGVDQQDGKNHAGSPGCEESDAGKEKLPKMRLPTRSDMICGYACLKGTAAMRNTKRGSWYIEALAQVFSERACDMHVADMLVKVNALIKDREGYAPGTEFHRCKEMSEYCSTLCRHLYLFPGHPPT

`NCc1cccc(C2CCN(C(=O)c3ccc(C#Cc4ccccc4F)o3)CC2)c1`: the half-maximal activity concentration (AC50) in [1] was 25 µM (active); in [2], 3.57 µM (active); in [3], 11.2 µM (active); in [4], 38 µM (active); in assay [5], 1.72 µM (active).
On to `CC/C(=C(\c1ccccc1)c1ccc(OCCN(C)C)cc1)c1ccccc1`, for which the AC50 in [1] was 17 µM (active); in [6] it was 25.4 µM (active); in assay [8], 33.5 µM (active). For the same compound, the compound was called inactive in [6], in assay [7], in assay [9], in assay [10], in assay [11] and in [12].
Consider `COCCOc1cc2cc(C(=O)NC3CCN(C(C)C)CC3)n(CC(=O)Nc3ccc(Cl)cn3)c2cn1`, for which the AC50 in [1] is 29 µM (active).
For `Clc1cc(Cl)c2c(c1)N=C1CCCCCN1C2`, the concentration at half-maximal activity (AC50) in [1] is 0.351 µM (active); in assay [2], 4.96 µM (active); in assay [5] it was 8.08 µM (active). In addition, the result in assay [13] was inactive.
Consider `CC[C@H]1CC[C@H](NCc2cc3c(cc2OC)[C@H]2C[C@H]2C(=O)N3C)[C@H](c2ccccc2)N1`, for which the AC50 in assay [1] is 20.5 µM (active).
As for `Cc1cc(CCN2CCN(c3nsc4ccccc34)CC2)cc2c1NC(=O)CC2(C)C`, the result in [1], in [7], in assay [8], in assay [13] and in [2] was inactive.
For `O=C1c2c(O)cccc2Cc2cccc(O)c21`, the AC50 is 0.484 µM (active) in assay [1] and 1.03 µM (active) in [14].
In the case of `CC(C)CC(C)(O)C#CC(C)(O)CC(C)C` (centres undefined), the compound was called inactive in [6].
On to `CCCCC(CC)COC(=O)CCCCCCCCC(=O)OCC(CC)CCCC` (centres undefined), for which the concentration at half-maximal activity (AC50) in assay [1] is 16.7 µM (active).
On to `CCCCC(CC)COP(=O)(OCC(CC)CCCC)OCC(CC)CCCC` (centres undefined), for which the half-maximal activity concentration (AC50) in assay [1] was 32.7 µM (active).
`CCCCCCC(CCCCCCCCCCC(=O)OCC(COC(C)=O)OC(C)=O)OC(C)=O` (centres undefined): the call in assay [1] and in assay [15] was inactive.
On to `CNS(=O)(=O)c1cc(C(=O)N2CCC(CCN3C4CCC3CC(n3c(C)nc5ccccc53)C4)(c3cccc(F)c3)CC2)c(Cl)cc1F` (centres undefined), for which the compound was called inactive in assay [1], in assay [2] and in [4]. The AC50 in [6] is 36 µM (active); in [16] it was 16.7 µM (active).
`CS(=O)(=O)c1ccc([C@@H](C[C@H]2CCC(=O)C2)C(=O)Nc2cnccn2)cc1Cl`: the call in assay [1] and in [18] was inactive. Besides, the half-maximal activity concentration (AC50) in [17] was 16.6 µM (active).
Turning to `Cn1c(=O)cc(Oc2ccc(F)cc2F)c2cnc(NCC(C)(C)O)nc21`, the AC50 in assay [1] was 17.3 µM (active). In addition, the compound was called inactive in assay [19] and in assay [13].
Regarding `CCOC(=O)c1ccc(C2CCC(NC[C@H](O)COc3ccc(O)c(NS(C)(=O)=O)c3)CC2)cc1` (some centres undefined), the AC50 in assay [1] was 23.4 µM (active); in assay [3] it was 10.2 µM (active).
As to `N=C(N)c1ccc(OCCCCCOc2ccc(C(=N)N)cc2)cc1`, the concentration at half-maximal activity (AC50) in assay [1] was 19.3 µM (active); in [2], 0.504 µM (active); in [3], 0.0798 µM (active); in [4], 0.905 µM (active); in assay [5] it was 0.203 µM (active).
`O=C1c2ccccc2C(=O)N1CCc1noc(-c2ccc(CN3CCCCCC3)s2)n1`: the AC50 in assay [1] is 13.8 µM (active); in [3] it was 12.5 µM (active); in assay [4] it was 11.4 µM (active); in assay [20] it was 2.87 µM (active). The result in [6] and in assay [19] was inactive.
With `CCCCCOC(C)=O`, in [1], the call was inactive.
Turning to `CS(=O)(=O)c1ccc([C@@H](CC2CCCC2)C(=O)Nc2cnccn2)cc1Cl`, the call in assay [1] was inactive. Also, in assay [20], the concentration at half-maximal activity (AC50) was 7.12 µM (active).

The values above are taken from PubChem BioAssay (EPA / NIEHS).
